For eleven compounds, outcome and AC50 results are on record in PubChem BioAssay (EPA / NIEHS).

Read-out in test [1]: Transforming growth factor beta 1 (TGFb1), TGFB1 (gene 7040)
Briefly: BSK_KF3CT_TGFb1: BioMAP Diversity Plus: KF3CT Assay for Transforming growth factor beta 1 (TGFb1) Biomarker Activity (AID 2283072). The conditions noted are these: primary human keratinocytes with fibroblasts; actives raise or lower the signal. The method in brief:
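KF3CT co-culture (keratinocytes + fibroblasts), 24 h exposure → TGF-b1 ELISA → bidirectional fit, DMSO = baseline. Parallel SRB total-protein staining (0.1% SRB, 10% TCA fixation, 560 nm) for cytotoxicity.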

Read-out in test [2]: C-C motif chemokine 2 (Homo sapiens) (UniProt P13500)
Put plainly: BSK_KF3CT_MCP1: BioMAP Diversity Plus: KF3CT Assay for Monocyte Chemoattractant Protein 1 (MCP1/CCL2) Biomarker Activity (AID 2283073). The conditions noted are these: primary human keratinocytes with fibroblasts; actives raise or lower the signal. The method in brief: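 KF3CT skin co-culture (keratinocytes/foreskin fibroblasts), 24 h post-dose; MCP-1 by ELISA; gain/loss of signal fit bidirectionally vs DMSO baseline.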

Read-out in test [3]: Matrix Metallopeptidase 9 (MMP9), MMP9 (gene 4318)
Put plainly: BSK_KF3CT_MMP9: BioMAP Diversity Plus: KF3CT Assay for Matrix Metallopeptidase 9 (MMP9) Biomarker Activity (AID 2283074).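 For AC50: MMP9 protein level quantified by ELISA in the co-culture.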 The note with it: primary human keratinocytes with fibroblasts; actives raise or lower the signal. The method in brief:
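Values come from bidirectional fitting relative to DMSO of MMP-9 levels, which were measured by ELISA. Measurements were taken 24 h after chemical dosing of a keratinocyte and foreskin fibroblast co-culture.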

Read-out in test [4]: urokinase plasminogen activator (uPA), PLAU (gene 5328)
Put plainly: BSK_KF3CT_uPA: BioMAP Diversity Plus: KF3CT Assay for urokinase plasminogen activator (uPA) Biomarker Activity (AID 2283075). The conditions noted are these: primary human keratinocytes with fibroblasts; actives raise or lower the signal. In outline: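 Values derive from bidirectional fitting against DMSO controls. Keratinocyte/foreskin fibroblast co-cultures received chemical; 24 h later uPA was detected by ELISA, with SRB total-protein staining in parallel wells for overt cytotoxicity.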

Read-out in a further test: CD40, CD40 (gene 958)
Briefly: BSK_LPS_CD40: BioMAP Diversity Plus: LPS Assay for CD40 Biomarker Activity (AID 2283076). The conditions noted are these: primary human HUVEC with PBMC; actives raise or lower the signal. In outline:
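ELISA readout of CD40 in HUVEC/PBMC co-culture (BSK_LPS system), 24 h post-dosing; bidirectional curve fit, DMSO baseline; parallel SRB total-protein staining for cytotoxicity.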

Read-out in test [5]: E-selectin (Homo sapiens) (UniProt P16581)
Put plainly: BSK_LPS_Eselectin: BioMAP Diversity Plus: LPS Assay for Eselectin Biomarker Activity (AID 2283077). The note with it: primary human HUVEC with PBMC; actives raise or lower the signal. The method in brief:
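ELISA readout of E-selectin, 24 h post-dose, HUVEC + PBMC co-culture (LPS system). Gain or loss of signal vs DMSO baseline, bidirectional fit.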

Read-out in test [6]: Interleukin-8 (IL8), CXCL8 (gene 3576)
Briefly: BSK_LPS_IL8: BioMAP Diversity Plus: LPS Assay for Interleukin-8 (IL8) Biomarker Activity (AID 2283078). The note with it: primary human HUVEC with PBMC; actives raise or lower the signal. The method in brief: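 HUVEC + PBMC co-culture, LPS-activated; test chemicals dosed, IL-8 read by ELISA at 24 h. Bidirectional curve fit vs DMSO baseline (gain or loss of signal).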

A short description of test [7]: BSK_LPS_SRB: Viability Assessment in the BioMAP Diversity Plus: LPS Assay (AID 2283079).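 Note: total protein by sulforhodamine B absorbance as a cytotoxicity measure; measured one day after compound addition; fitted in both directions against DMSO so loss or gain of signal counts.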 The conditions noted are these: primary human HUVEC with PBMC. In outline: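 HUVEC + PBMC co-culture, LPS-stimulated; compound 24 h. 10% TCA fix, 0.1% SRB stain, A560. Bidirectional fit vs DMSO.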
Read-out in test [8]: Interleukin-1 alpha (IL1a), IL1A (gene 3552)
Put plainly: BSK_LPS_IL1a: BioMAP Diversity Plus: LPS Assay for Interleukin-1 alpha (IL1a) Biomarker Activity (AID 2283080). The conditions noted are these: primary human HUVEC with PBMC; actives raise or lower the signal. The method in brief:
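HUVEC/PBMC co-culture, LPS system; 24 h after dosing; IL-1a by ELISA; gain or loss of signal fitted bidirectionally vs DMSO baseline.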

Read-out in test [9]: Monocyte Chemoattractant Protein-1 (MCP1), CCL2 (gene 6347)
Briefly: BSK_LPS_MCP1: BioMAP Diversity Plus: LPS Assay for Monocyte Chemoattractant Protein-1 (MCP1) Biomarker Activity (AID 2283081).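 For AC50: secreted MCP-1 protein quantified by ELISA in culture supernatant.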 The note with it: primary human HUVEC with PBMC; actives raise or lower the signal. The method in brief:
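ELISA read-out of MCP-1 after 24 h chemical dosing of a human umbilical vein endothelial cell/peripheral blood mononuclear cell co-culture stimulated with LPS. Gain or loss of signal fitted relative to DMSO controls.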

Activity calls are given as the source filed them. Rule for the calls: active = hit-call score of the fitted dose curve at least 0.9, where 1 is the maximum; inactive = score below 0.9.

Chain of E-selectin (Homo sapiens) (P16581 whole entry, looked up): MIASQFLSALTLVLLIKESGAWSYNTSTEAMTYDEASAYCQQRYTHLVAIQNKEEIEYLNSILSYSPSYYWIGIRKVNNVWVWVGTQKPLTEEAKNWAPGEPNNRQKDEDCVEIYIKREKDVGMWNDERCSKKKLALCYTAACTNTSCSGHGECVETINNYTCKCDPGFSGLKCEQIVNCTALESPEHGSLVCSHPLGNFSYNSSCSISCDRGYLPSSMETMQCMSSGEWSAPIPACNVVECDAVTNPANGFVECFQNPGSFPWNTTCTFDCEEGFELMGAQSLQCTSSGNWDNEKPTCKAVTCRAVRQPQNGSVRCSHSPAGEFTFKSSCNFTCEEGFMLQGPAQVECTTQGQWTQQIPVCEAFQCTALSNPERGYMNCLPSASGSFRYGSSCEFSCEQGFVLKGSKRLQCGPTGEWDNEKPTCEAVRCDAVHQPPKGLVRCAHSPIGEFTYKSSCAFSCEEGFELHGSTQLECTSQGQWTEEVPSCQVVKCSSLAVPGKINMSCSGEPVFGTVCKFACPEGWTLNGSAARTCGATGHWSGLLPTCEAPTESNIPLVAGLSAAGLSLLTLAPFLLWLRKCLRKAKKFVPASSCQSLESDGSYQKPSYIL

One may read the AC50 as the midpoint of the concentration-response curve, whichever way the signal moves. Consider `Cc1cccc(N)c1N`, for which the result in [1], in test [2], in test [3], in [4], in test [5] and in test [7] was inactive. In addition, the outcome in test [8] and in test [9] was inactive. Also, the AC50 in the test with CD40, CD40 (gene 958) was 7.51 µM (active); in test [6], 20 µM (active).
As for `Cc1ccc(N)c(N)c1`, the outcome in [1] is “inactive”; in [2] it was “inactive”; in [4], “inactive”; with CD40, CD40 (gene 958), “inactive”; in [5], “inactive”; in test [6], “inactive”. Further, the outcome in test [7], in test [8] and in [9] was inactive. Moreover, the AC50 in test [3] was 9.74 µM (active).
Consider `Clc1ccc(C(c2ccc(Cl)cc2)C(Cl)(Cl)Cl)cc1`, for which the AC50 in test [1] was 14.8 µM (active); in test [2] it was 12.7 µM (active); in test [3], 11 µM (active); in [4], 20.1 µM (active); with CD40, CD40 (gene 958), 20 µM (active); in [5], 31.7 µM (active). The AC50 in test [6] is 27.4 µM (active); in [7], 28.9 µM (active); in test [8] it was 14.6 µM (active); in test [9], 33.1 µM (active).
As for `O=C(Nc1ccccc1)c1ccccc1I`, the outcome was “inactive” in [1]; “inactive” in [2]; “inactive” in test [3]; “inactive” in test [4]; “inactive” with CD40, CD40 (gene 958); “inactive” in [5]. Also, the result in test [6], in test [7], in [8] and in test [9] was inactive.
As for `CS(=O)(=O)NC(=O)c1cc(Oc2ccc(C(F)(F)F)cc2Cl)ccc1[N+](=O)[O-]`, the outcome in test [1] is “inactive”; in test [2], “inactive”; in [3], “inactive”; in [4] it was “inactive”; in the test with CD40, CD40 (gene 958), “inactive”; in test [5], “inactive”. Moreover, the result in test [6], in test [7], in [8] and in [9] was inactive.
Consider `O=C1CCCO1`, for which the outcome was “inactive” in test [1]; “inactive” in test [2]; “inactive” in test [3]; “inactive” in test [4]; “inactive” with CD40, CD40 (gene 958); “inactive” in [5]. Moreover, the result in test [6], in [7], in [8] and in [9] was inactive.
On to `OCCCl`, for which the outcome is “inactive” in test [1]; “inactive” in test [2]; “inactive” in test [3]; “inactive” in [4]; “inactive” in the test with CD40, CD40 (gene 958); “inactive” in [5]. The result in test [6], in [7], in test [8] and in test [9] was inactive.
For the compound `ClCCOCCCl`, the outcome in test [1] is “inactive”; in test [2], “inactive”; in test [3], “inactive”; in test [4] it was “inactive”; with CD40, CD40 (gene 958), “inactive”; in [5], “inactive”. In addition, the outcome in test [6], in [7], in test [8] and in [9] was inactive.
Turning to `CCCCCCCCn1sccc1=O`, the AC50 in test [1] was 9.71 µM (active); in test [2] it was 10.6 µM (active); in test [3] it was 12.4 µM (active); in test [4] it was 11.2 µM (active); with CD40, CD40 (gene 958), 5.76 µM (active); in test [5], 9.25 µM (active). In addition, the AC50 in [6] is 9.78 µM (active); in test [7], 20.8 µM (active); in test [8] it was 4.97 µM (active); in test [9] it was 6.88 µM (active).
With `Clc1ccccc1Cl`, the outcome in test [1] is “inactive”; in test [2], “inactive”; in test [3] it was “inactive”; in [4], “inactive”; with CD40, CD40 (gene 958) it was “inactive”; in test [5], “inactive”. The outcome in test [6], in test [7], in [8] and in [9] was inactive.
For the compound `ClC1=C(Cl)C2(Cl)C3C(Cl)C=CC3C1(Cl)C2(Cl)Cl` (stereo not given), the AC50 in test [1] was 14 µM (active); in [2], 14.6 µM (active); in [3] it was 13.8 µM (active); in [4], 31 µM (active); with CD40, CD40 (gene 958), 30.9 µM (active); in [5], 30.6 µM (active). Further, the AC50 was 31.6 µM (active) in [6], 29.5 µM (active) in test [7], 30 µM (active) in [8] and 31.4 µM (active) in [9].
